# Measured values published in ChEMBL document CHEMBL1961873, “Compounds: GSK PKIS; Assays: Nanosyn kinase panel” (2012).
# Target: Tyrosine-protein kinase Fer (Homo sapiens) (UniProt P16591)
# Conditions: at 1 µM
# Tyrosine-protein kinase Fer (Homo sapiens), sequence (P16591 whole entry, looked up): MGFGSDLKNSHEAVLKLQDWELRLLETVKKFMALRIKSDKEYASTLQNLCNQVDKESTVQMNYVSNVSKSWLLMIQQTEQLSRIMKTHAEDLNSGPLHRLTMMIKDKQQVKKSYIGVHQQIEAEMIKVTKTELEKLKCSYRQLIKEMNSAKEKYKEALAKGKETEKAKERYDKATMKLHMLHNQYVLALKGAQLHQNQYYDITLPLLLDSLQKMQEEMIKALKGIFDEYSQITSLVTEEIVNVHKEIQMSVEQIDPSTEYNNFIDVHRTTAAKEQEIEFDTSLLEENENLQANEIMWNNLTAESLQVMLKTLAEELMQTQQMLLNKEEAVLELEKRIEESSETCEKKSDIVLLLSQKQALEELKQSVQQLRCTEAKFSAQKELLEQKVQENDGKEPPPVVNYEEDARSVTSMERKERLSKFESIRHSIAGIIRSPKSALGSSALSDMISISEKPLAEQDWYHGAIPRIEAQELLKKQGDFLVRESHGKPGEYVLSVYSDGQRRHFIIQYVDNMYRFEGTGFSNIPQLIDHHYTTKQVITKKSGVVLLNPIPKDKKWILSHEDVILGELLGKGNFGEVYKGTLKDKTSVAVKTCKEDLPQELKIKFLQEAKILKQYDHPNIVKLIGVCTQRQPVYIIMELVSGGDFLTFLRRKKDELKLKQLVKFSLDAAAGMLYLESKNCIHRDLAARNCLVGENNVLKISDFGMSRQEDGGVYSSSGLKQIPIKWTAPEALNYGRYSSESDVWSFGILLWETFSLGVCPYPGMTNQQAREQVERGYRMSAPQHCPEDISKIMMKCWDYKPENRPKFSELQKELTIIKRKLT
row,SMILES,inhibition [%]
1,N#Cc1c(NC(=O)c2cccc3ccccc23)sc2c1CCCC2,1.93
2,CCn1c(-c2nonc2N)nc2cnc(Oc3cccc(NC(=O)c4ccc(OCCN5CCOCC5)cc4)c3)cc21,2.2
3,COc1ccccc1Nc1ncc(-c2ccccc2)o1,11.2
4,COc1ccc(COc2ccc(Cc3cnc(N)nc3N)cc2OC)cc1,2.33
5,CS(=O)(=O)Nc1ccc(N/C=C2\C(=O)Nc3ccccc32)cc1,5.06
6,CC1=C(C(=O)Nc2ccc3[nH]ncc3c2)C(c2ccc(Cl)c(Cl)c2)CC(=O)N1 (stereo not given),1.24
7,COc1cc2ncn(-c3cc(O[C@@H](C)c4ccccc4Cl)c(C(N)=O)s3)c2cc1OC,8.42
8,NS(=O)(=O)c1cccc(-c2ccc3c(NC(=O)C4CC4)n[nH]c3c2)c1,3.76
9,Nc1ncnc2occ(-c3ccc(NC(=O)Nc4cccc(C(F)(F)F)c4)cc3)c12,33.6
10,CS(=O)(=O)CCNCc1ccc(-c2ccc3ncnc(Nc4ccc(OCc5cccc(F)c5)c(C(F)(F)F)c4)c3c2)o1,1.93
11,O=C1Nc2ccc(C(=O)c3ccco3)cc2C1=Cc1cc(Cl)c(O)c(Cl)c1,11.5
12,COc1cc2c(cc1Nc1nc(N3CCc4ccccc43)c3cc[nH]c3n1)N(C(=O)CN(C)C)CC2,85.2
13,CCc1cccc(NC(=O)Nc2ccc(Oc3ccc4nc(NC(=O)OC)[nH]c4c3)cc2)c1,1.84
14,CCN1CCC(CC(=O)Nc2n[nH]c3nc(-c4cccs4)c(Br)cc23)CC1,2.34
15,Cc1ccc(NC(=O)c2ccnc(N3CCCC3)c2)cc1-c1ccc(C(=O)NCC2CC2)cc1,1.67
16,CCn1c(-c2nonc2N)nc2c(C#CC(C)(C)O)nc(CN3CCCC3)cc21,0.06
17,COc1cc(C)c(NC(=O)CN(C)C)cc1Nc1nc(Nc2cccc(F)c2C(N)=O)c2cc[nH]c2n1,86.8

# Target: Tyrosine-protein kinase Fes/Fps (Homo sapiens) (UniProt P07332)
# Conditions: at 0.1 µM
# Tyrosine-protein kinase Fes/Fps (Homo sapiens), sequence (P07332 whole entry): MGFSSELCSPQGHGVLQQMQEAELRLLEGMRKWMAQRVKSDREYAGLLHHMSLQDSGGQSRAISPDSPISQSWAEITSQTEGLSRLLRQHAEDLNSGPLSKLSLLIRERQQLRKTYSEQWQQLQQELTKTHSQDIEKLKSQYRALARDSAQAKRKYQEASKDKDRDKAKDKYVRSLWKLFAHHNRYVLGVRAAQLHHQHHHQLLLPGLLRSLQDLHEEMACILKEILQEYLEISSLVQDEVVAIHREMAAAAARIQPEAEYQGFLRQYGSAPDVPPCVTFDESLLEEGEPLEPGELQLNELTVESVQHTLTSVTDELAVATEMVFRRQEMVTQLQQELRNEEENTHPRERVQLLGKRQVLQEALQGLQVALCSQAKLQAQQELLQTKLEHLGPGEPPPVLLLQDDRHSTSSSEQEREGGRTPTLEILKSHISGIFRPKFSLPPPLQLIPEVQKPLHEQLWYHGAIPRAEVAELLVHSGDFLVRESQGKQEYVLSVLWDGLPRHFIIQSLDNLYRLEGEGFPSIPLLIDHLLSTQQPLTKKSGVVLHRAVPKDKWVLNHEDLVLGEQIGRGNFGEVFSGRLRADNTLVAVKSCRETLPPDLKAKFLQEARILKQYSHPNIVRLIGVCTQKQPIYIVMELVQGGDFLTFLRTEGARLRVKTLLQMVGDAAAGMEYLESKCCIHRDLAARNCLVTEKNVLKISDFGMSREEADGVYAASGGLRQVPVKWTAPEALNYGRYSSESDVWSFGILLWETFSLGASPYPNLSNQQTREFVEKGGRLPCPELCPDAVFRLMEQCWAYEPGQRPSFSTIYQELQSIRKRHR
row,SMILES,inhibition [%]
1,Nc1nc(-c2ccccn2)c(-c2ccc3ncccc3n2)s1,2.12
2,Fc1cccc(COc2ccc(Nc3ncnc4cc(-c5ccc[nH]5)sc34)cc2Cl)c1,1.96
3,COc1cccc(-n2ncc3c(N/N=C/c4cccc(F)c4)ncnc32)c1,1.31
4,CCn1c(-c2nonc2N)nc2c(C#CC(C)(C)O)nc(OC[C@@H](N)c3ccccc3)cc21,-0.53
5,COc1ccc(-c2coc3ncnc(N)c23)cc1,4.28
6,Cc1cccc(-c2n[nH]cc2-c2ccc3ncccc3n2)n1,0.45
7,Nc1ncnc2occ(-c3ccc(NC(=O)Nc4cc(C(F)(F)F)cc(C(F)(F)F)c4)cc3)c12,1.31
8,[O-][S+]1CCN(Cc2ccc(-c3ccc4ncnc(Nc5ccc(OCc6ccccc6)c(F)c5)c4c3)o2)CC1,1.91
9,Nc1nc(-c2ccc3c(c2)C(=Cc2cc(Br)c(O)c(Br)c2)C(=O)N3)cs1,-2.93
10,CC1=C(C(=O)Nc2ccc3[nH]ncc3c2)C(c2ccc3ccccc3c2)CC(=O)N1 (stereo not given),1.76
11,CS(=O)(=O)CCNCc1ccc(-c2ccc3ncnc(Nc4ccc(OCc5ccccc5)c(Cl)c4)c3c2)o1,0.53
12,c1cnn2ncc(-c3ccnc(Nc4ccc5c(c4)OCCO5)n3)c2c1,10.5
13,CN1CCC(C(=O)Nc2n[nH]c3nnc(-c4ccccc4)cc23)CC1,3.95
14,Cn1cc(C=C2C(=O)Nc3cccnc32)c2ccccc21,1.69
15,Cc1nnc(-c2ccc(C)c(-c3ccc(C(=O)Nc4cccc(C#N)c4)cc3)c2)o1,0.91
16,CNC(=O)c1cncc(/C=C/c2c(Cl)cccc2Cl)c1,2.89
17,N#Cc1c(NC(=O)c2cccc3ccccc23)sc2c1CCCC2,2.2

row,SMILES,inhibition [%]
1,CCn1c(-c2nonc2N)nc2cnc(Oc3cccc(NC(=O)c4ccc(OCCN5CCOCC5)cc4)c3)cc21,2.8
2,COc1ccccc1Nc1ncc(-c2ccccc2)o1,4.25
3,COc1ccc(COc2ccc(Cc3cnc(N)nc3N)cc2OC)cc1,1.72
4,CS(=O)(=O)Nc1ccc(N/C=C2\C(=O)Nc3ccccc32)cc1,-2.08
5,CC1=C(C(=O)Nc2ccc3[nH]ncc3c2)C(c2ccc(Cl)c(Cl)c2)CC(=O)N1 (stereo not given),1.63
6,COc1cc2ncn(-c3cc(O[C@@H](C)c4ccccc4Cl)c(C(N)=O)s3)c2cc1OC,3.85
7,NS(=O)(=O)c1cccc(-c2ccc3c(NC(=O)C4CC4)n[nH]c3c2)c1,-3.2
8,Nc1ncnc2occ(-c3ccc(NC(=O)Nc4cccc(C(F)(F)F)c4)cc3)c12,3.8
9,CS(=O)(=O)CCNCc1ccc(-c2ccc3ncnc(Nc4ccc(OCc5cccc(F)c5)c(C(F)(F)F)c4)c3c2)o1,2.48
10,O=C1Nc2ccc(C(=O)c3ccco3)cc2C1=Cc1cc(Cl)c(O)c(Cl)c1,1.95
11,COc1cc2c(cc1Nc1nc(N3CCc4ccccc43)c3cc[nH]c3n1)N(C(=O)CN(C)C)CC2,39.9
12,CCc1cccc(NC(=O)Nc2ccc(Oc3ccc4nc(NC(=O)OC)[nH]c4c3)cc2)c1,0.9
13,CCN1CCC(CC(=O)Nc2n[nH]c3nc(-c4cccs4)c(Br)cc23)CC1,-3.39
14,Cc1ccc(NC(=O)c2ccnc(N3CCCC3)c2)cc1-c1ccc(C(=O)NCC2CC2)cc1,5.28
15,CCn1c(-c2nonc2N)nc2c(C#CC(C)(C)O)nc(CN3CCCC3)cc21,-1.26
16,COc1cc(C)c(NC(=O)CN(C)C)cc1Nc1nc(Nc2cccc(F)c2C(N)=O)c2cc[nH]c2n1,76.1
